This note sets out measurements from PubChem BioAssay.

Assay [1] concerns the target 6-phosphogluconate dehydrogenase, decarboxylating (Homo sapiens) (UniProt P52209). Nature of the assay: inhibition of human phosphogluconate dehydrogenase – biochemical, recombinant enzyme, NADPH absorbance, primary screen (AID 1159550;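 active means at least 20% inhibition of 6-phosphogluconate dehydrogenase activity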). The following applies: recombinant 6PGD, NADPH absorbance 341 nm; at 10 µM; stronger effect = higher value.
The test system of assay [2] is Aerobactin synthetase IucA (Klebsiella pneumoniae hvKP1). Put plainly: IucA enzyme inhibition, primary screen, biochemical, Spectrum library (AID 1346200).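 Further: 100% = wells without compound and 0% = wells lacking enzyme.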 The following applies: malachite green pyrophosphate, A620, at 8 µM, stronger effect = lower value.
Assay [3] can be described thus: viability loss with induced miR-34 in A549 – imaging, A549 dox-inducible miR-34, nuclei and caspase counts, primary screen (AID 1347080;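 active means compounds whose cell count with miR-34 switched on is under 0.7 times the count with it off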). The following applies: A549 miR-34 inducible, Hoechst nuclei count, 48 h.
Assay [4] is described as follows: chitosan synthesis blockers in C. neoformans – flow cytometry, Cibacron Brilliant Red staining (AID 1347148).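 Further: compound exposure lasted three days at 37 degrees C.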 The following applies: Cryptococcus neoformans chitosan, stronger effect = lower value; at 10 µM unless noted. For orientation: A flow cytometer gives signals particle by particle.
Assay [5] deals with Mitogen-activated protein kinase 7 (Homo sapiens) (UniProt Q13164). Put plainly: Gal4-ERK5 driven luciferase induction – cell-based, HTS, primary screen (AID 1508626;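 active means luciferase signal above three times the same-plate solvent-only control wells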;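 further: luciferase driven by Gal4-ERK5 fusion binding five Gal4 sites before minimal TATA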). The following applies: HeLa Gal4-ERK5 transactivation, 18 h, at 5 µM, stronger effect = higher value.
Chain of Mitogen-activated protein kinase 7 (Homo sapiens) (Q13164 whole entry, looked up, the tested form may be a part): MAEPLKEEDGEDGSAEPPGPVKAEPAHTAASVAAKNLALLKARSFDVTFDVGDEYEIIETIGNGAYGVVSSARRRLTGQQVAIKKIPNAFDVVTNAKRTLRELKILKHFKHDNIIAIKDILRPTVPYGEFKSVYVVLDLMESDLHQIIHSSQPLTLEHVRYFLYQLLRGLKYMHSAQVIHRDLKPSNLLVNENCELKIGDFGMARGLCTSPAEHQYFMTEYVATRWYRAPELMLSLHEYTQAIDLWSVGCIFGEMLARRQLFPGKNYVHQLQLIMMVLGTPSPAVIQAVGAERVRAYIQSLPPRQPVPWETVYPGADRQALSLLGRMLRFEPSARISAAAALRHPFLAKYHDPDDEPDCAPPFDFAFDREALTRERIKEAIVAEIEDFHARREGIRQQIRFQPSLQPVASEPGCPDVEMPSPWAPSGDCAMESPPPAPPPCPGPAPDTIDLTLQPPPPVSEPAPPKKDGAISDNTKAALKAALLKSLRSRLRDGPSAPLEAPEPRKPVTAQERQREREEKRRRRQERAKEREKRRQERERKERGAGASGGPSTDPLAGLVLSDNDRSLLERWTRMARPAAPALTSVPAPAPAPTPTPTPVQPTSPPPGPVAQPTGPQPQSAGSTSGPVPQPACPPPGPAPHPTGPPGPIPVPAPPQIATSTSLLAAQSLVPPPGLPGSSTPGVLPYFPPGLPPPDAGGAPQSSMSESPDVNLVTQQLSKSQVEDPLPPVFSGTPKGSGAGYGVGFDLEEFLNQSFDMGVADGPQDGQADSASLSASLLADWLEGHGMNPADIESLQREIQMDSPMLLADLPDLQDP
A short description of assay [6]: blockers of polyQ-driven CASP3 activation – cell-based (AID 1583). The following applies: polyglutamine-induced caspase-3 activation, cell assay; stronger effect = higher value;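 tested at 10 µM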.
Assay [7] is described as follows: yeast 75Q aggregation reduction – 75Q-TubU reporter (AID 1593). The following applies: Yeast 75Q polyglutamine aggregation reporter.
The nature of assay [8]: restoration of touch response, mutant HTT neurons – whole organism, C. elegans mechanosensory neurons, N-terminal huntingtin (AID 1599). The following applies: C. elegans polyQ-huntingtin mechanosensory neurons, stronger effect = higher value.
A short description of assay [9]: blockers of cytochrome c efflux from mitochondria – biochemical, purified mitochondria (AID 1603).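 Further: mouse liver mitochondria challenged with calcium chloride; signal normalized to the plate average as 100%.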 The following applies: stronger effect = lower value.
Assay [10] in a line: polyglutamine aggregate formation blockers (AID 1604). The following applies: polyglutamine-induced protein aggregation inhibition assay; stronger effect = higher value; tested at 2.5 µM.
The nature of assay [11]: glutamate transport activators, MN-1 cells, MN-1 cell line (AID 1612).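 Further: tested at 1 µM final; 0% = mean of DMSO vehicle wells on each plate; positive means more glutamate uptake than control and negative means less.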 The following applies: MN-1 motor neuron cells, stronger effect = higher value.
Assay [12] in a line: 75Q-TubH aggregate inhibition, S. cerevisiae, yeast (AID 1616). The following applies: S. cerevisiae 75Q-TubH polyglutamine aggregation suppression; stronger effect = higher value.
The nature of assay [13]: P. berghei load reduction in hepatocytes – cell-based, HepG2, luciferase luminescence, HepG2 viability, primary screen (AID 624349; in the data active means parasite load remaining mostly below about 12%, no sharp cut-off; inactive means mostly above about 10%;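 further: 100% = mean of DMSO negative control wells on the same plate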). The following applies: P. berghei liver stage in HepG2, luciferase luminescence, concentration not given here; parasite load remaining: stronger effect = lower value; viability: measured here: HepG2 viability without parasites.
The nature of assay [14]: EMT-state selective cytotoxicity in co-culture – imaging, PC-3E GFP, TEM4-18 mCherry, primary screen (AID 1345086;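 active means compounds killing one labelled cell type while sparing the other, by normalised counts and ratio limits, not self-fluorescent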;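 on all read-outs here: cells exposed to compound for 72 h before imaging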;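 on red/green cell ratio (normalised): normalised mesenchymal count divided by normalised epithelial count so high means epithelial killing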). The following applies: PC-3E GFP / TEM4-18 mCherry co-culture, imaging cell counts, at 1 µM; for red/green cell ratio (normalised): actives lie on both sides.
Assay [15] has as its target NAD(+) hydrolase SARM1 (Homo sapiens) (UniProt Q6SZW1). Nature of the assay: blocking NAD cleavage by SARM1 SAM-TIR – cell lysate, NAD-Glo luminescence (AID 1508614;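 active means compound whose remaining NAD level is above about 45 nM, limit read from the data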). The following applies: SAM-TIR HEK293T lysate NADase, at 1 µM, stronger effect = higher value.
The mark [16] stands for this setting: measured here: relative caspase fold change +Dox/-Dox.
Setting [17] is: measured here: total cells with miR-34 induction, stronger effect = lower value.
Where [18] appears, read: measured here: total cells without miR-34 induction.
Where [19] appears, read: measured here: epithelial PC-3E GFP cell survival.
Setting [20] is: measured here: mesenchymal TEM4-18 mCherry cell survival.

Values joined by “and” are separate entries in the source; they are usually repeats but may differ in a detail not shown here. Equal entries are not always repeated. For some assays here: Entries with a potency or affinity are not part of this list. Active and inactive are the calls of the source. Unless noted, how the calls were made is not given here.

Chain of 6-phosphogluconate dehydrogenase, decarboxylating (Homo sapiens) (P52209 whole entry, looked up): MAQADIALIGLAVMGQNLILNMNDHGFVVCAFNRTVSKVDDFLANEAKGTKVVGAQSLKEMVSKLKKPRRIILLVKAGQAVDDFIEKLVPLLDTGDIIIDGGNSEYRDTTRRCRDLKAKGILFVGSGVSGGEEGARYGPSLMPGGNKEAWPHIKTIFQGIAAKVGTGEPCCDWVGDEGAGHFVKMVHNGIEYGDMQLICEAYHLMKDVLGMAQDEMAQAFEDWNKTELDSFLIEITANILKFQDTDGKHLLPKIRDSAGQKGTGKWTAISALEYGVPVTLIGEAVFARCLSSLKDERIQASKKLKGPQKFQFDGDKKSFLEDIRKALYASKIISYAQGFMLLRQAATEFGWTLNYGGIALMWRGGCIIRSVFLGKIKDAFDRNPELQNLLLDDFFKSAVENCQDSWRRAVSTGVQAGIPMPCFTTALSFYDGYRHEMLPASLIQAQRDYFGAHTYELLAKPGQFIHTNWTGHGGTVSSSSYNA
Chain of NAD(+) hydrolase SARM1 (Homo sapiens) (Q6SZW1 whole entry, looked up): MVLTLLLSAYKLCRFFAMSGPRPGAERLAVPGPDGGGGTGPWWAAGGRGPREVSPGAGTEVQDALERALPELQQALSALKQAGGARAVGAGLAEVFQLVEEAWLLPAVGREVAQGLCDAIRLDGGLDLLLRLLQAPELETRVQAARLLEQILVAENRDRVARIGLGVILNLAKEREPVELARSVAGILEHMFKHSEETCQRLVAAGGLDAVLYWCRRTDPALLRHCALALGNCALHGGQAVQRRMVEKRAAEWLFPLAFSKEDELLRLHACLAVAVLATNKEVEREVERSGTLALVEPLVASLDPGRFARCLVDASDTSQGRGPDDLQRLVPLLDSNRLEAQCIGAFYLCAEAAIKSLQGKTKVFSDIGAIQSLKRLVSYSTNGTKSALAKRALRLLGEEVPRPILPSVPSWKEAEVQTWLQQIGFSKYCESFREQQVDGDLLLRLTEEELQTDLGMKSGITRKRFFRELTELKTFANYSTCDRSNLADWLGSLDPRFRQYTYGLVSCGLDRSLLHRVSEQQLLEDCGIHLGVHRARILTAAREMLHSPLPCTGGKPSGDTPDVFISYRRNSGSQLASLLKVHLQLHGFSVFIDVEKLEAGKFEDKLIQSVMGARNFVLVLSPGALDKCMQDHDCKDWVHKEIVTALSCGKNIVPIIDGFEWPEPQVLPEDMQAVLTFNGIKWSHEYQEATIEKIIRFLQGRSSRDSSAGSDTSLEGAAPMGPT

For `COc1cccc2c1cc([N+](=O)[O-])c1c(C(=O)O)cc3c(c12)OCO3`, the inhibition in assay [1] is -5.9% (inactive). Further, in [2], the activity remaining is 103% (inactive). The results for the fold change in assay [3] (stronger effect = lower value) and in [3] (setting [16]) were 1.04 (inactive) and 1.14, respectively. In addition, the cell count in assay [3] (setting [17]) was found to be 4170; in assay [3] (setting [18]), 4020. Moreover, the fold fluorescence in [4] is 4.86 [at 146.5 µM] (inactive). The luciferase signal in [5] was 36 AU (inactive).

As for `C=C1C2CC[C@@]3(C)[C@H](c4ccoc4)OC(=O)C[C@]13O[C@H]1CC(=O)C(C)(C)[C@H](C(OC(C)=O)C(=O)OC)[C@@]21C` (some centres undefined), the inhibition in assay [1] was 6.78% (inactive). In addition, in assay [2], the activity remaining was 88.1% (inactive).

With `c1ccc(N=Nc2ccccc2)cc1`, the inhibition in assay [6] was -11.7%; in [1] it was 14.4% (inactive). Also, in assay [7], the score worked out at 0.28. The rescue above control in assay [8] worked out at 6.73. Further, the cytochrome c release ratio in [9] stood at 0.73. The compound also gave an inhibition of aggregation in [10] of 88.8%. For the same compound, the glutamate uptake change in assay [11] was -16%. The aggregation suppression score in assay [12] is 0.313. The parasite load remaining in assay [13] was 103% (inactive). Also, the viability in assay [13] is 66.9%. For the same compound, the red/green cell ratio (normalised) in [14] is 0.85 (inactive). The normalised cell number is 1.3 in assay [14] (setting [19]) and 1.1 in assay [14] (setting [20]). The activity remaining in assay [2] is 103% (inactive). The luciferase signal in assay [5] is 40 AU (inactive).

Take `OC[C@@H]1CCCN2CCCC[C@H]12`: in assay [13], the parasite load remaining is 133% (inactive) and the viability was 91.1%. Besides, the inhibition in assay [1] was -5.58% (inactive). For the same compound, the red/green cell ratio (normalised) in assay [14] was 0.92 (inactive). The same compound showed a normalised cell number in assay [14] (setting [19]) of 0.97. In addition, the normalised cell number in assay [14] (setting [20]) came out at 0.89. The activity remaining in assay [2] was 109% (inactive). For the same compound, the luciferase signal in assay [5] was 48 AU (inactive).

Turning to `C=CCc1ccc2c(c1)OCO2`, the inhibition in assay [6] is -35.5%; in assay [1] it was 7.49% (inactive). Further, in [7], the score amounted to 0.7. The compound also showed a rescue above control in assay [8] of -4.01. In addition, the cytochrome c release ratio in [9] amounted to 0.78. The compound further had an inhibition of aggregation in [10] of 27.9%. Further, the glutamate uptake change in assay [11] came to 1.11%. In addition, the aggregation suppression score in assay [12] came to 0.706. Moreover, the parasite load remaining in [13] was 147% (inactive). The viability in assay [13] was 87.4%. Moreover, in assay [14], the red/green cell ratio (normalised) is 0.79 (inactive). Also, the normalised cell number was 1.31 in assay [14] (setting [19]) and 1.03 in [14] (setting [20]). Moreover, the activity remaining in assay [2] is 124% (inactive). For the same compound, the luciferase signal in assay [5] is 40 AU (inactive).

Consider `CNc1ccc(C(=O)CC(O)CCC(C)C2OC(=O)CC(O)CC(=O)CC(O)CC(O)CC(O)CC(O)CC3(O)CC(O)C(C(=O)OC)C(CC(O[C@@H]4O[C@H](C)[C@@H](O)[C@H](N)[C@@H]4O)/C=C/C=C/C=C/C=C/C=C/C=C/C=C/C2C)O3)cc1` (some centres undefined), for which the parasite load remaining in assay [13] was 132% (inactive) and 33.6% (inactive). In addition, the viability in assay [13] is 90% and 101%. Moreover, in [1], the inhibition is 2.08% (inactive). In assay [14], the red/green cell ratio (normalised) is 1.39 (inactive). Besides, the normalised cell number is 0.82 in [14] (setting [19]) and 1.14 in [14] (setting [20]). In addition, the fold change was 0.878 (inactive) in [3] (stronger effect = lower value) and 3.37 in assay [3] (setting [16]). The cell count in assay [3] (setting [17]) is 11000; in [3] (setting [18]), 12500. In [15], the remaining NAD is 10 nM (inactive).

As usually defined, the inhibition is the relative decrease from the control value, in per cent. The viability is a read-out of living cells in per cent, often relative to untreated cells.
